# High-throughput results from PubChem.
# OTUD3 block = inhibitors of human OTUD3 deubiquitinase; purified OTUD3, Ub-rhodamine fluorescence, 2 h; inhibition, % at 25 µM; actives 0.7% (n = 47,000); AID 1645858
# USP17 block = human USP17-like deubiquitinase inhibition; purified USP17, Ub-rhodamine cleavage fluorescence, 3 h; inhibition, % at 50 µM; actives 6.5% (n = 47,000); AID 1645855
# Target sequence (A8MUK1 whole entry, looked up): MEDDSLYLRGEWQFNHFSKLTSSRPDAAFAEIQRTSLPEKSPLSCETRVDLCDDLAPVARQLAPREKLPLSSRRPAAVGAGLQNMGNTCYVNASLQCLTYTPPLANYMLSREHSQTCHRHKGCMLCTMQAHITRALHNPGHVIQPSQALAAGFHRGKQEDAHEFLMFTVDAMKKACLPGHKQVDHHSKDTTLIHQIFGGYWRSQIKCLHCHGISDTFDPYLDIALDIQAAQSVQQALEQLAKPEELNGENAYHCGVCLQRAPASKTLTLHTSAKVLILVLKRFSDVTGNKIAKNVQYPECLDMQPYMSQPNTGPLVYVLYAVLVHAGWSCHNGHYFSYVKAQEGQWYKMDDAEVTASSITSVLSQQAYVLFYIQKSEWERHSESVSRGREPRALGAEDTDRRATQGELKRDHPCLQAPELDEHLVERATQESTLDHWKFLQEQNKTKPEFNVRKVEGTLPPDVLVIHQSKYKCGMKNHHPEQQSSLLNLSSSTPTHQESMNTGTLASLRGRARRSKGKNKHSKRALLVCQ
# USP28 block = human USP28 deubiquitinase inhibition | purified USP28, Ub-rhodamine cleavage fluorescence, 30 min | inhibition, % at 25 µM | actives 3% (n = 47,000) | Q96RU2 | AID 1645857
# USP30 block = blocks human USP30 ubiquitin-rhodamine cleavage; Q70CQ3; purified USP30, Ub-rhodamine cleavage fluorescence; inhibition, % at 25 µM; actives 5.3% (n = 47,000)
# The depositor's hits bear a star; i = inactive; . = no result given. This is a sample that favours compounds with a hit; in the whole collection about 12% have one here. No stated cut-off is given here; in the data, active means inhibition above about 30%; inactive means the rest.
SMILES,OTUD3 block,USP17 block,USP28 block,USP30 block
Cc1nc(Nc2c3ccccc3nc3ccccc23)sc1C,-193,-183,-295,i
Cc1ccc(NC(=O)CCc2ccc3nc[nH]c3c2)c(C)c1,-6,-8,-7,10
CC(Nc1ccc(Oc2ccccc2)cc1)C(=O)Nc1cccc(C#N)c1 (stereo unspecified),8,37*,.,.
Cc1noc(C)c1C(=O)N1CCc2sccc2C1C (stereo unspecified),0,0,.,.
Cc1ccc(N(CC(=O)N2CCCc3ccccc32)S(=O)(=O)c2ccc3c(c2)OCCO3)cc1,21,7,13,32*
CCOC(=O)N1CCC(NC(=O)c2cnn(-c3ccc(F)cc3F)c2C2CCNCC2)CC1,2,-30,-3,-19
O=C(c1cc2occc2c(Nc2ccc(F)cc2)n1)N1CCN(c2ccccn2)CC1,6,34*,13,27
Cc1ccc(-c2cc(C(=O)Nc3ccc4c(c3)OCCO4)c3ccccc3n2)o1,8,39*,7,-41
C/C(=C\Cc1c(O)cc(C)c(C=O)c1O)CC[C@@]1(C)[C@H](C)CCC(=O)[C@@H]1C,-3,50*,7,28
Cc1nc2c(-c3ccc(Cl)cc3)c[nH]n2c(=O)c1Cc1ccccc1,11,-12,-12,-22
O=C(NCc1ccccc1)c1ccc(-c2ccc(N3CCCC3)nn2)cc1,-6,66*,-2,-29
Cc1ccc(NC(=O)c2cn(Cc3ccccc3)nc2-c2cccnc2)cc1,-2,-4,32*,8
Cn1cnc(C(=O)N2CC3(CCN(S(=O)(=O)c4ccccc4)C3)C2)c1,14,6,11,19
Cc1ccccc1NC(=O)CN1CCN(c2ccccn2)CC1,5,0,1,7
COc1ccc(-c2ocnc2C(=O)NCc2ccc(F)cc2)cc1OC,1,3,14,-10
CCC(C)c1ccc(O[C@@H]2O[C@@H]3COC(c4ccccc4)O[C@H]3[C@H](O)[C@H]2NC(C)=O)cc1 (stereo partly specified),11,40*,34*,82*
O=C(Cn1c(=O)n(Cc2ccccc2)c(=O)c2cc(Cl)ccc21)c1cccc(C(F)(F)F)c1,12,16,1,2
Cc1ccc(NC(=O)CCc2nc(CSc3nnc(-c4ccco4)o3)no2)c(C)c1,-6,-27,-8,-60
CCOC(=O)c1cc(NC(=O)C(C)(C)C)ccc1N1CCOCC1,0,0,-3,-1
O=C1CC(C(=O)Nc2ccc(Br)cc2)c2c(nc(N3CCCCC3)[nH]c2=O)N1 (stereo unspecified),-197,-132,-212,i
O=C(CCCc1nnc2c(=O)n(-c3cccc(F)c3)ccn12)Nc1ccccc1,-17,38*,-25,-64
COc1ccccc1CNC(=O)C1c2ccccc2C(=O)N1Cc1ccc(C)cc1 (stereo unspecified),52*,75*,9,86*
O=C(NCc1cccs1)c1cnn2c3c(cnc12)CCCC3,5,9,13,8
Cc1cc(=O)[nH]c(Sc2c(-c3ccccc3)c3cc([N+](=O)[O-])ccc3[nH]c2=O)n1,-4,5,10,-83
O=C(Cn1c(=O)n(CCc2ccc(Cl)cc2)c(=O)c2ccccc21)OCc1ccccc1,13,9,10,13
SMILES,OTUD3 block,USP17 block,USP28 block,USP30 block
CCn1c(=O)c2nscc2n(CC(=O)Nc2ccc(C)cc2Cl)c1=O,-1,5,.,.
O=C(CSc1nnc2ccc(-c3ccccc3)nn12)Nc1ccc(F)cc1,10,43*,-4,34*
COc1cc(OC)c(NC(=O)CCC(=O)N2CCCn3nc(C)cc32)cc1Cl,-1,-4,-11,-4
Cc1cccc(CNS(=O)(=O)c2ccc(-c3cc(C)no3)s2)c1,11,36*,16,29
O=C(Nc1ccccc1F)c1cc(-c2cccnc2)n[nH]1,13,70*,.,.
COc1cccc(NC(=O)CSc2cc(C)c3cc(S(=O)(=O)N(C)C)ccc3n2)c1,-12,-19,-12,-61
CC(C)Cn1c(=O)c2cc(C(=O)NCc3ccncc3)nn2c2ccccc21,-6,4,0,-1
Cc1cccc(CCNC(=O)c2ccc(CNS(=O)(=O)c3ccc(F)cc3)cc2)c1,-1,-6,2,34*
COc1ccc(NS(=O)(=O)c2ccc3oc(SCC(=O)N(C)C4CCS(=O)(=O)C4)nc3c2)cc1 (stereo unspecified),2,-2,.,.
O=C(Cc1cccc(Cl)c1)Nc1cc(-c2ccccn2)no1,-13,-9,0,-16
O=C(CN1C(=O)c2ccccc2Sc2ccc(C(=O)N3CCCC3)cc21)Nc1ccccc1Cl,-2,52*,38*,-140
C[C@@]12c3ccc4c(c3C(=O)c3occ(c31)C(O)C[C@H]2O)CCC4=O (stereo partly specified),-5,57*,-6,-104
CN1C(=O)COc2ccc(NC(=O)c3cc(-c4ccccc4)on3)cc21,13,74*,12,27
COc1ccc(CCN2COc3c(cc(Cl)c4cccnc34)C2)cc1OC,10,93*,30,49*
COc1ccc(NC(=O)CCc2cccc3[nH]ccc23)cc1F,-4,-3,9,-20
CCc1nnc(-c2cc(S(=O)(=O)N3CCN(c4ccccn4)CC3)c[nH]2)o1,7,7,16,17
Cc1nccc(C(=O)N2CCCC(c3ncc(Cc4ccc(Cl)cc4)o3)C2)n1 (stereo unspecified),17,3,7,15
CCCOc1ccc(C2C3=C(CC(C)(C)CC3=O)Nc3ccccc3N2C(=O)c2ccccc2)cc1OC (stereo unspecified),15,18,5,42*
CC(C)c1cc(NCc2ccccc2)n2nc(-c3cccnc3)nc2n1,9,27,20,55*
CCC(C)c1ccc(NC(=O)COc2nc3ccccc3nc2C)cc1 (stereo unspecified),-4,47*,-6,-4
COC(=O)c1c(C)[nH]c(C(=O)C(C)OC(=O)c2cccc(C)c2)c1C (stereo unspecified),-8,19,8,-22
COc1ccccc1NC(=O)c1cc(-c2ccccn2)nc2ccccc12,10,59*,3,28
O=C(c1ccc2cc[nH]c2c1)N1CCC(Nc2cccnc2)C1 (stereo unspecified),55*,68*,-14,-42
COc1cccc([C@@H]2c3c(C)nn(C)c3NC(=O)[C@H]2NC(=O)c2ccc(Cl)cc2)c1,1,11,35*,4
Cc1cc(C)cc(NC(=O)c2c(C)oc3nc[nH]c(=O)c23)c1,2,33*,5,-9
COc1ccc(-c2noc([C@@H]3CCCN3Cc3cccc(C#N)c3)n2)cn1,-4,1,0,2
Cc1ccc(C(=O)NCC2COCCO2)cc1NC(=O)c1nsc2ccccc12 (stereo unspecified),-8,-18,-5,-4
Cn1c(-c2c(-c3ccccc3)n[nH]c2-c2ccccc2Cl)nc2ccccc21,-8,-6,38*,7
O=C(NCc1ccccc1Cl)c1cc(S(=O)(=O)N2CCC3(CC2)OCCO3)ccc1F,-2,4,16,0
Cc1ccc(NC(=O)CSc2nnc(-c3cccnc3)o2)cc1F,17,14,16,22
